# Measurements taken from the supplement of paper PMC10670038.
# Where a name gives a salt, the structure may show the parent alone. ± gives the standard deviation of the averaged measurements. Over roughly 2,000 compounds, “relative cell viability vs DMSO, compound alone” has its median near 1.1; the lowest 2% begin near 0.29. This excerpt belongs to a sample that is enriched for the lowest values.
# Test system: TE10
# Assay: relative cell viability vs DMSO, compound alone (fraction); TE10 is an esophageal squamous carcinoma line; higher = less cytotoxic
# Conditions: 2 µM; 48 h
# Description: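 TE10 ESCC cells (1,000/well, 384-well plates) were treated with Selleck bioactive library compounds at 2 uM alone for 48 h. Viability was read by CellTiter-Glo and expressed relative to DMSO wells. Two technical replicates (A, B).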
row,Structure (SMILES),relative cell viability
1,CN1C2CC(O)CC1C1OC12 (stereo not given) [Scopine],0.808 ± 0.14
2,O=C(O)CCCc1ccc(N(CCCl)CCCl)cc1 [Chloroambucil],1.14 ± 0.012
3,Cc1c(Cl)c(OCC(=O)N2CCN(C)CC2)nc2sc(C(=O)NC3CC3)c(N)c12,1.04 ± 0.019
4,C=CC[C@]1(O)CC[C@H]2[C@@H]3CCC4=CC(=O)CCC4=C3C=C[C@@]21C [Altrenogest],1.115 ± 0.0019
5,CC(C)=CCC[C@]1(C)C=Cc2c(O)c3c(c(CC=C(C)C)c2O1)O[C@]12C(=C[C@@H]4C[C@H]1C(C)(C)O[C@@]2(C/C=C(/C)C(=O)O)C4=O)C3=O [Gambogic Acid],0.0673 ± 0.0049
6,O=C1CCC[C@@H]2[C@H]3CCCN4CCC[C@@H](CN12)[C@@H]34 [(+)-Matrine],1.1 ± 0.059
7,O=S(=O)(F)Cc1ccccc1,0.978 ± 0.021
8,"O=[N+]([O-])C=Cc1ccc2c(c1)OCO2 [MNS (3,4-Methylenedioxy-β-nitrostyrene, MDBN)]",0.742 ± 0.054
9,Cc1cc(C(C#N)c2ccc(Cl)cc2)c(Cl)cc1NC(=O)c1cc(I)cc(I)c1O (stereo not given) [Closantel],1.12 ± 0.019
10,C[C@@H]1CC[C@@]2(OC1)O[C@H]1C[C@H]3[C@@H]4CC=C5C[C@@H](O[C@@H]6O[C@H](CO)[C@@H](O[C@@H]7O[C@@H](C)[C@H](O)[C@@H](O)[C@H]7O)[C@H](O)[C@H]6O[C@@H]6O[C@@H](C)[C@H](O)[C@@H](O)[C@H]6O)CC[C@]5(C)[C@H]4CC[C@]3(C)[C@H]1[C@@H]2C [Dioscin],0.189 ± 0.051
11,C[C@H]1CCC/C=C/[C@@H]2C[C@H](O)C[C@H]2[C@H](O)/C=C/C(=O)O1 [Brefeldin A],0.2497 ± 0.0017
12,CC1=C(O)C(=O)C=C2C1=CC=C1[C@@]2(C)CC[C@@]2(C)[C@@H]3C[C@](C)(C(=O)O)CC[C@]3(C)CC[C@]12C [Celastrol],0.306 ± 0.0087
13,Cc1sc2c(c1C)C(c1ccc(Cl)cc1)=NC(CC(N)=O)c1nnc(C)n1-2 (stereo not given),0.954 ± 0.053
14,Cc1sc2c(c1C)C(c1ccc(Cl)cc1)=N[C@@H](CC(=O)OC(C)(C)C)c1nnc(C)n1-2,0.9008 ± 0.0079
15,Cc1c(N)nc(C(CC(N)=O)NCC(N)C(N)=O)nc1C(=O)NC(C(=O)NC(C)C(O)C(C)C(=O)NC(C(=O)NCCc1nc(-c2nc(C(=O)NCCC[S+](C)C)cs2)cs1)C(C)O)C(O[C@@H]1O[C@@H](CO)[C@@H](O)[C@H](O)[C@@H]1O[C@H]1O[C@H](CO)[C@@H](O)[C@H](OC(N)=O)[C@@H]1O)c1cnc[nH]1 (stereo not given in full) [Bleomycin Sulfate],0.856 ± 0.038
